Source: PubChem BioAssay (Tox21)
Several values for one entry are separate records, joined by “and”; a condition that tells them apart may be missing. Identical values can stand only once. Records with an inconclusive call do not appear. Where a call stands in place of a potency, no number is given. A structure can be active in one record and inactive in another. Activity calls are given as the source filed them. Calls come from the whole dose curve; as a rule, active = well fitted curve in the direction sought with a large enough effect in the repeat runs; inconclusive = weak or mixed curves; inactive = no such curve, though single readings can be large; an effect the other way counts as inactive or inconclusive.

Tests used:
[1] = Human pregnane X receptor (PXR) small molecule agonists, qHTS cell viability counter screen (AID 1346977); note: nearly all actives have a fitted effect of over 50% in size
In short: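 Readout is CellTiter-Fluor fluorescence from PXR-Luc HepG2 cells. Plated cells rested 5hr, then were treated with compounds for 24hr at 37C and 5% CO2, with reagent present during the last hour.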

[2] = Caspase-3/7 induction in HepG2 cells by small molecules, qHTS assay (AID 1346978); note: nearly all actives have a fitted effect of over 15% in size
In short: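 Wild-type HepG2 cells, 2,000/well, settled 5 hr at 37 C and 5% CO2, then compound-treated for 17 hr; caspase-3/7 activity read by luminescent Caspase-Glo 3/7 after 30 min at room temperature.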

[3] = Caspase-3/7 induction in CHO-K1 cells by small molecules, qHTS cell viability counter screen (AID 1346979); note: nearly all actives have a fitted effect of over 35% in size; note: potency is the fitted concentration of half-maximal effect
In short: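 To flag cytotoxic compounds, treated CHO-K1 wild-type cells were given CellTiter-Fluor at 16hr and read fluorescently after 1hr at 37C; the caspase-3/7 luminescence was measured in these same wells.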

[4] = Caspase-3/7 induction in CHO-K1 cells by small molecules, qHTS assay (AID 1346980); note: nearly all actives have a fitted effect of over 15% in size
In short: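 Wild-type CHO-K1 cells exposed to compounds for 17hr at 37 C, 5% CO2. Caspase-3/7 activity then measured by Caspase-Glo 3/7 luminescence after 30min at room temperature.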

[5] = Caspase-3/7 induction in HepG2 cells by small molecules, qHTS cell viability counter screen (AID 1346981); note: series mostly up to about 92 µM; nearly all actives have a fitted effect of over 30% in size
In short: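 In this quantitative HTS counter screen, compounds delivered in DMSO were left on unmodified HepG2 cells for 16 hr at 37 C. Viability was then determined fluorometrically with CellTiter-Fluor, in parallel with caspase-3/7 induction in the same wells.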

[6] = target: Cytochrome P450 2D6 (Homo sapiens) (UniProt P10635); assay: Cytochrome P450 Family 2 Subfamily D Member 6 (CYP2D6) small molecule antagonists: luciferase reporter qHTS assay (AID 1671196); note: series mostly up to about 120 µM; nearly all actives have a fitted effect of over 50% in size
Sequence of Cytochrome P450 2D6 (Homo sapiens) (P10635 whole entry, looked up): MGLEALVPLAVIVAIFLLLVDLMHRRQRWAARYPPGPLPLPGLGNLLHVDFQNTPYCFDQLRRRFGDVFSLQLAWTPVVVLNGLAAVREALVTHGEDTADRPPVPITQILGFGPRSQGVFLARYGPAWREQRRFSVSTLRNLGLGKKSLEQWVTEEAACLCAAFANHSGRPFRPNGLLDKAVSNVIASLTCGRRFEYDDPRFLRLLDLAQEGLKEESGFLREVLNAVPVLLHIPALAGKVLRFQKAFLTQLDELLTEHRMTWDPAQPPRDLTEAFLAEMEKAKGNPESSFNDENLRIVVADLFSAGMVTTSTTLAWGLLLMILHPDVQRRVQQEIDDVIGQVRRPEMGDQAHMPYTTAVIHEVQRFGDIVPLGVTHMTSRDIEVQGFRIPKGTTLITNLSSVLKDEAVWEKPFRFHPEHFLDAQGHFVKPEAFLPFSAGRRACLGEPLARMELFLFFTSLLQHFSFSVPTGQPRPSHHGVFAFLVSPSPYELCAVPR
In short: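 Test chemicals meet CYP2D6 plus proluciferin substrate (10 min, RT); NADPH regenerating solution then drives turnover for 1 h. Detection reagent halts the reaction; luminescence measured after 20 min.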

[7] = target: Cytochrome P450 2C19 (Homo sapiens) (UniProt P33261); assay: Cytochrome P450 Family 2 Subfamily C Member 19 (CYP2C19) small molecule antagonists: luciferase reporter qHTS assay (AID 1671197); note: nearly all actives have a fitted effect of over 65% in size; note: potency is the fitted concentration of half-maximal effect
Sequence of Cytochrome P450 2C19 (Homo sapiens) (P33261 whole entry, looked up): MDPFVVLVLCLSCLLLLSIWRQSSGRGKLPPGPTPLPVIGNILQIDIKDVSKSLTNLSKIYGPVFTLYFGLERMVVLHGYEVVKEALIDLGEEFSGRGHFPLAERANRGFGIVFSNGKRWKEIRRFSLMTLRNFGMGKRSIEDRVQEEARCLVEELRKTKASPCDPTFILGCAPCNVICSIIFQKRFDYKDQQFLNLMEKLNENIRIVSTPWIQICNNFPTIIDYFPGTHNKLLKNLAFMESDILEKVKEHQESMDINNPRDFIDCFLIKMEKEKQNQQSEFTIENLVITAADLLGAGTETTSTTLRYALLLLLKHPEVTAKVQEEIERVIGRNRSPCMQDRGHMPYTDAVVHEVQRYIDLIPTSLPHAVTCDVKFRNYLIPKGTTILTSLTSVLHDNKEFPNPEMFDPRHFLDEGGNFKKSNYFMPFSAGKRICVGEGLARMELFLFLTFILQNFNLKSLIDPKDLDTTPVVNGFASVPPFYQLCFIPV
In short: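 P450-Glo CYP2C19 system: enzyme-substrate mix with compound 10 min at room temperature, then NADPH regeneration solution, 1 h at 37C. Proluciferin-to-luciferin conversion detected by luminescence after 20 min with detection reagent; ketoconazole as positive control.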

[8] = target: Cytochrome P450 2C9 (Homo sapiens) (UniProt P11712); assay: Cytochrome P450 Family 2 Subfamily C Member 9 (CYP2C9) small molecule antagonists: luciferase reporter qHTS assay (AID 1671198); note: nearly all actives have a fitted effect of over 50% in size; note: potency is the fitted concentration of half-maximal effect
Sequence of Cytochrome P450 2C9 (Homo sapiens) (P11712 whole entry, looked up): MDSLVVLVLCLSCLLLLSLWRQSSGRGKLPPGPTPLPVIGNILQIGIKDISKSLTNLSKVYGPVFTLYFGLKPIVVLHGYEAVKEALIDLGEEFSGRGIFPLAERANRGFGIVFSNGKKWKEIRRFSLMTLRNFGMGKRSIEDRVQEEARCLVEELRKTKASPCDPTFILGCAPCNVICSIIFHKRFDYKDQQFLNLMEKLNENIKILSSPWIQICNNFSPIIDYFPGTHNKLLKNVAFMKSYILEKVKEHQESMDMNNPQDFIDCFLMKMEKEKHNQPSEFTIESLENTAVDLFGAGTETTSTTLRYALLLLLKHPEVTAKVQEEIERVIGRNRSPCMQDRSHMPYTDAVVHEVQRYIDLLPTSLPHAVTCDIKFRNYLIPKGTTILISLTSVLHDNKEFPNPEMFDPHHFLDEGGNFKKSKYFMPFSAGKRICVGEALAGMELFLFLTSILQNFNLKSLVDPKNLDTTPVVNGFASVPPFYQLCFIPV
In short: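 P450-Glo proluciferin substrate with CYP2C9 enzyme; 10 min RT preincubation, then NADPH regeneration 1 h at 37C; luciferin detection reagent 20 min RT, luminescence in relative luminescence units.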

[9] = target: Cytochrome P450 1A2 (Homo sapiens) (UniProt P05177); assay: Cytochrome P450 Family 1 Subfamily A Member 2 (CYP1A2) small molecule antagonists: luciferase reporter qHTS assay (AID 1671199); note: nearly all actives have a fitted effect of over 50% in size; note: potency is the fitted concentration of half-maximal effect
Sequence of Cytochrome P450 1A2 (Homo sapiens) (P05177 whole entry, looked up): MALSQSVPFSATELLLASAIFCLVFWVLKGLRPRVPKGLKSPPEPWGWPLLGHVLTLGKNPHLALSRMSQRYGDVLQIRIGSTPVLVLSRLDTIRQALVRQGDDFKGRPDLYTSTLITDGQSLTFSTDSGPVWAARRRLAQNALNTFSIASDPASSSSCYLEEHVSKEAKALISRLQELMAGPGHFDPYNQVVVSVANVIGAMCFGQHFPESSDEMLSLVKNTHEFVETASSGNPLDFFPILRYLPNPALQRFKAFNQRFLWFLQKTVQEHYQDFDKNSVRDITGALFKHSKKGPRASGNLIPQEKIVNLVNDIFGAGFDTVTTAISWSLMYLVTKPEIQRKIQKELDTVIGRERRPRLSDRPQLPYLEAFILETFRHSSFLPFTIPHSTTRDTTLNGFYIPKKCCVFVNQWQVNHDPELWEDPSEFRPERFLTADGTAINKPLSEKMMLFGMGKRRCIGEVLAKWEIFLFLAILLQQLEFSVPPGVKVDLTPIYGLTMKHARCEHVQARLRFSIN
In short: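 Steps: enzyme-substrate mix dispensed; test compounds and furafylline control pinned in; 10 min room temperature; NADPH regeneration solution added, 1 h; reaction stopped with luciferin detection reagent; luminescence read after 20 min.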

[10] = target: Voltage-gated inwardly rectifying potassium channel KCNH2 (Homo sapiens) (UniProt Q12809); assay: Human Ether-a-go-go-Related Gene (hERG) channel small molecule antagonists: fluorescence cell-based qHTS assay (AID 1671200)
Sequence of Voltage-gated inwardly rectifying potassium channel KCNH2 (Homo sapiens) (Q12809 whole entry, looked up): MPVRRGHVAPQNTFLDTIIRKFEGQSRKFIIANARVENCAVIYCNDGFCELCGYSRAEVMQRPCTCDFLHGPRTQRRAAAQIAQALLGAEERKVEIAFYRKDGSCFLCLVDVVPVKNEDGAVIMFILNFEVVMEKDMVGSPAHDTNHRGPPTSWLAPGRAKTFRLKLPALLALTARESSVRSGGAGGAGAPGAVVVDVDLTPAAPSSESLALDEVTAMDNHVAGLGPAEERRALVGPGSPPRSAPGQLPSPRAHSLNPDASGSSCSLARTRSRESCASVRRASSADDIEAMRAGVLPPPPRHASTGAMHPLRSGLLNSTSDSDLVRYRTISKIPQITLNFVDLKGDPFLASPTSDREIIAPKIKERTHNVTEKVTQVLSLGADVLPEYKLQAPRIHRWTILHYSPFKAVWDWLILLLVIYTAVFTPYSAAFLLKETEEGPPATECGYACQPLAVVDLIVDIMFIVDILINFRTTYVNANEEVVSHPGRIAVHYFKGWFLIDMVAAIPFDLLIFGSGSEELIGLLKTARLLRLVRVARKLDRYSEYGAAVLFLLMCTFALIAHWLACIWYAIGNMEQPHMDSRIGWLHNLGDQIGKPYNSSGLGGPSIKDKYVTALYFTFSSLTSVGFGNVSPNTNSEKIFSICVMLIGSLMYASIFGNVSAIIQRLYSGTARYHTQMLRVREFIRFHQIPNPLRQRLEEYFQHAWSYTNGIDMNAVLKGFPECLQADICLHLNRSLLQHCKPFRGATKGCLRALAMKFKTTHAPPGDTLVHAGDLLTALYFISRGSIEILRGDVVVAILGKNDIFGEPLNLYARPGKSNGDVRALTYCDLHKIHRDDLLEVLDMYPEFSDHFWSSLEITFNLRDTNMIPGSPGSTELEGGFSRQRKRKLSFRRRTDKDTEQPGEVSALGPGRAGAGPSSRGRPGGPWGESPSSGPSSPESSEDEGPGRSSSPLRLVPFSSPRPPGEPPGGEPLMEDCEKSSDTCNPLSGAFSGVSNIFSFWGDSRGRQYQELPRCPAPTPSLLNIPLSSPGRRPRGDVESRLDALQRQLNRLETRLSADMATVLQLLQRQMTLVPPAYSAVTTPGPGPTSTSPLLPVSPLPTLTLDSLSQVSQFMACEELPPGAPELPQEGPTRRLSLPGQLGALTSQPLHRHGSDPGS
In short: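 Measured: Tl+ flux via fluorescence (480/540 nm) in hERG-expressing U2OS cells after 1 h dye loading at room temperature.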

[11] = target: Cytochrome P450 3A4 (Homo sapiens) (UniProt P08684); assay: Cytochrome P450 Family 3 Subfamily A Member 4 (CYP3A4) small molecule antagonists: luciferase reporter qHTS assay (AID 1671201); note: nearly all actives have a fitted effect of over 50% in size; note: potency is the fitted concentration of half-maximal effect
Sequence of Cytochrome P450 3A4 (Homo sapiens) (P08684 whole entry, looked up): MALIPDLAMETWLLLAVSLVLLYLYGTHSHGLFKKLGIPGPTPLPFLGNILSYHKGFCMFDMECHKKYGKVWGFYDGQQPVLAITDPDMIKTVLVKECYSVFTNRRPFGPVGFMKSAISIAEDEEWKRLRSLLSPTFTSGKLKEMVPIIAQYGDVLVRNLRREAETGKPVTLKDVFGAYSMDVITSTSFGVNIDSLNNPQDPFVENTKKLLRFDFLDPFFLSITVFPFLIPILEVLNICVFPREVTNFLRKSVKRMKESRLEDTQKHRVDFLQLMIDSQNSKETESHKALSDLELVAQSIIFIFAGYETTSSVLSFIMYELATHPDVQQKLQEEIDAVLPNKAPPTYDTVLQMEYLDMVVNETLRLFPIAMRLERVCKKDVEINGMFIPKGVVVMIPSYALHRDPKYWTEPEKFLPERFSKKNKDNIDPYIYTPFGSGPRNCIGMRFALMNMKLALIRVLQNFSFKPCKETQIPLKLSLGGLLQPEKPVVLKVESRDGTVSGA
In short: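 Setup: enzyme-substrate mix, compound pin transfer, 10 min RT. Reaction: NADPH regeneration solution, 1 h RT. Readout: detection reagent stops turnover, luminescence measured after 20 min, expressed in relative luminescence units.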

[12] = target: Nuclear receptor subfamily 1 group I member 2 (Homo sapiens) (UniProt O75469); assay: Human pregnane X receptor (PXR) small molecule agonists, qHTS assay (AID 1346982); note: nearly all actives have a fitted effect of over 35% in size; note: potency is the fitted concentration of half-maximal effect
Sequence of Nuclear receptor subfamily 1 group I member 2 (Homo sapiens) (O75469 whole entry, looked up): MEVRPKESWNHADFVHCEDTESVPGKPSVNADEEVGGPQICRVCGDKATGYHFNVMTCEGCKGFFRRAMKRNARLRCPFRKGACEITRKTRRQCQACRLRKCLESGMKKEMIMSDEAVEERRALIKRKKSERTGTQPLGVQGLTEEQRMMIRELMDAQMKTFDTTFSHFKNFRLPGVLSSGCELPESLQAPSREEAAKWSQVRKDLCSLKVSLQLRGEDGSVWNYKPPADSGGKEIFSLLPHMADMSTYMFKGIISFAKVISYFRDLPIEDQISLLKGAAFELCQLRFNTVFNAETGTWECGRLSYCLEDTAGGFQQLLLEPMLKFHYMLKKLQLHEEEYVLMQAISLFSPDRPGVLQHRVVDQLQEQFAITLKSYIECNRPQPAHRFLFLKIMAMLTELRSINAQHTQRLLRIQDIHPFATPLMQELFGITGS
In short: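 Reporter HepG2 cells expressing PXR-Luc are cultured in charcoal-stripped FBS (5%), treated with compounds for 24 hr at 37 C, and assayed by ONE-Glo luminescence after 30 min at room temperature.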

[13] = target: Nuclear receptor subfamily 1 group I member 2 (Rattus norvegicus) (UniProt Q9R1A7); assay: Rat pregnane X receptor (rPXR) activation by small molecules, qHTS assay (AID 1346983); settings: rPXR luciferase reporter cells, One-Glo luminescence, 24 h; max activation: stronger effect = higher value; note: nearly all actives have a fitted effect of over 20% in size
Sequence of Nuclear receptor subfamily 1 group I member 2 (Rattus norvegicus) (Q9R1A7 whole entry, looked up): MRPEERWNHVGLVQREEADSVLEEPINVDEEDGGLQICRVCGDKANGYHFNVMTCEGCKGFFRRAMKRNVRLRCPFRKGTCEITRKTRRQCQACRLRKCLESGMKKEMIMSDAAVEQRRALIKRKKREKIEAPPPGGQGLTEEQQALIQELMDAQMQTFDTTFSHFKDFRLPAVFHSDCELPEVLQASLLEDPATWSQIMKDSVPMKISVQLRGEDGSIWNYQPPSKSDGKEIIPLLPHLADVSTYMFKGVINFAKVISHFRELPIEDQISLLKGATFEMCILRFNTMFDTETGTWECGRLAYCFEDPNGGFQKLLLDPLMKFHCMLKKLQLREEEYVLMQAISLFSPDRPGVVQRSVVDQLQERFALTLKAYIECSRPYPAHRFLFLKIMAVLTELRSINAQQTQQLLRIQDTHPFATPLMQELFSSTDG
In short: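 Cell-based rPXR activation assay: rPXR cells, 2,000 per well, rested 5hr at 37 C, then exposed to compounds in DMSO for 24 hr at 37 C. Luciferase activity read by One-Glo luminescence after 30 min at room temperature.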

[14] = target: Nuclear receptor subfamily 1 group I member 2 (Homo sapiens) (UniProt O75469); assay: CYP3A4 induction through human pregnane X receptor (PXR) by small molecules, qHTS assay (AID 1346984); note: nearly all actives have a fitted effect of over 40% in size
In short: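 Induction measured in HepG2-based DPX-2 cells co-expressing human PXR and a CYP3A4 promoter-driven luciferase. After a 24-hour compound exposure, cells received CYP3A4 luciferin substrate at 3uM final for 3 hours, and light output was then recorded.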

[15] = target: Nuclear receptor subfamily 1 group I member 2 (Homo sapiens) (UniProt O75469); assay: Human pregnane X receptor (PXR) activation by small molecules, qHTS assay (AID 1346985); note: nearly all actives have a fitted effect of over 40% in size
In short: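 DPX-2 cells (HepG2 co-transfected with a PXR response element and a CYP3A4-promoter luciferase construct) were seeded at 2,000 per well, rested 5 hr at 37C, then exposed to DMSO-dissolved compounds for 24 hr. Activation was read as luciferase luminescence.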

| Compound | Potency [1] | Potency [2] | Potency [3] | Potency [4] | Potency [5] | Potency [6] | Potency [7] | Potency [8] | Potency [9] | Potency [10] | Potency [11] | Potency [12] | max activation [13] | Potency [14] | Potency [15] |
| --- | --- | --- | --- | --- | --- | --- | --- | --- | --- | --- | --- | --- | --- | --- | --- |
| Cc1cccc([N+](=O)[O-])c1C | inactive | inactive | inactive | inactive | inactive | inactive | inactive | inactive | inactive | inactive | inactive |  |  |  |  |
| CCC(C)CO (configuration not stated) | inactive | inactive | inactive | inactive | inactive | inactive | 35.1 µM (active) and inactive | inactive | inactive | inactive | inactive |  |  |  |  |
| O=Cc1ccccc1O | inactive | inactive | inactive | inactive | inactive | inactive | inactive | inactive | inactive | inactive | inactive |  |  |  |  |
| CC(C)=CCC/C(C)=C\CO | inactive | inactive | inactive | inactive | inactive |  |  |  |  | inactive |  |  |  |  |  |
| COc1c(Cl)c(Cl)c(Cl)c(Cl)c1Cl | inactive | inactive | inactive | inactive | inactive | inactive | inactive | inactive | 28.4 µM (active) and 5.03 µM (active) | inactive | inactive |  |  |  |  |
| C#C[C@]1(O)CC[C@H]2[C@@H]3CCc4cc(OC)ccc4[C@H]3CC[C@@]21C | inactive | inactive | 27.3 µM (active) and 18.8 µM (active) |  | inactive | inactive | 3.56 µM (active) and 2.19 µM (active) | 5.64 µM (active) and 6.92 µM (active) | 7.1 µM (active) and 9.77 µM (active) | inactive |  | 21.7 µM (active) and 18.8 µM (active) | 4.03% (inactive) | inactive |  |
| O=CCCCC=O | inactive | inactive | inactive |  | inactive | inactive | inactive | inactive | inactive | inactive | inactive | inactive | 4.17% (inactive) | inactive | inactive |
| OC1CCCCCCCCCCC1 | inactive | inactive | inactive | inactive | inactive | inactive | inactive | inactive | 25.2 µM (active) | inactive |  |  |  |  |  |
| CCCCC(CC)COP(=O)(OCC(CC)CCCC)OCC(CC)CCCC (configuration not stated) | inactive | inactive | inactive | inactive | inactive | inactive | inactive and 71 µM (active) | inactive | inactive | inactive | inactive and 5.64 µM (active) |  |  |  |  |
| COC(C)COC(C)COC(C)CO (configuration not stated) | inactive | inactive | inactive | inactive | inactive | inactive | inactive | 22.4 µM (active) | inactive | inactive | inactive |  |  |  |  |
| CCCCNS(=O)(=O)c1ccccc1 | inactive | inactive | inactive | inactive | inactive | inactive | 7.01 µM (active) and 17.8 µM (active) | 35.1 µM (active) and 35.6 µM (active) | inactive | inactive | inactive |  |  |  |  |
| c1ccc2sc(SSN3CCOCC3)nc2c1 | inactive | inactive | 61 µM (active) and 61.1 µM (active) | inactive | inactive |  | 17.8 µM (active) | 15.9 µM (active) and 11.2 µM (active) | 20 µM (active) and 22.4 µM (active) | inactive | inactive |  |  |  |  |
| OC[C@H]1O[C@@H]2O[C@H]3[C@H](O)[C@@H](O)[C@@H](O[C@H]4[C@H](O)[C@@H](O)[C@@H](O[C@H]5[C@H](O)[C@@H](O)[C@@H](O[C@H]6[C@H](O)[C@@H](O)[C@@H](O[C@H]7[C@H](O)[C@@H](O)[C@@H](O[C@H]8[C@H](O)[C@@H](O)[C@@H](O[C@H]1[C@H](O)[C@H]2O)O[C@@H]8CO)O[C@@H]7CO)O[C@@H]6CO)O[C@@H]5CO)O[C@@H]4CO)O[C@@H]3CO | inactive | inactive | inactive | inactive | inactive |  | 31.8 µM (active) and inactive | inactive | inactive | inactive | inactive |  | -2.34% (inactive) | inactive | inactive |
